# About 85 (1%) of roughly 5,700 compounds were called active. Cut-off read from the data, not from the text of the source: active = p53-positive nuclei above about 36% (passing the limit was not always enough); inactive = the rest. This excerpt belongs to a sample that is enriched for actives.
# Legend:
# [1] = nuclear p53 accumulation, HPV+ cells – imaging, p53-positive nuclei imaging, 24 h, 48 h (AID 1508601); settings: 24/48 h
# [2] = target: Cellular tumor antigen p53 (Homo sapiens) (UniProt P04637); experiment: as above; settings: 24/48 h, stronger effect = higher value
# [3] = measured here: cell number at 24 h, Library stock concentration: 3.33 mM
# [4] = measured here: cell number at 48 h, Library stock concentration: 3.33 mM
# [5] = Library stock concentration: 3.33 mM
# [6] = measured here: p53 positive nuclei at 24 h, Library stock concentration: 3.33 mM
# [7] = measured here: cell number at 24 h, Library stock concentration: 80 uM
# [8] = measured here: cell number at 24 h, Library stock concentration: 400 uM
# [9] = measured here: cell number at 24 h, Library stock concentration: 2 mM
# [10] = measured here: cell number at 24 h, Library stock concentration: 10 mM
# [11] = measured here: cell number at 48 h, Library stock concentration: 80 uM
# [12] = measured here: cell number at 48 h, Library stock concentration: 400 uM
# [13] = measured here: cell number at 48 h, Library stock concentration: 2 mM
# [14] = measured here: cell number at 48 h, Library stock concentration: 10 mM
# [15] = Library stock concentration: 80 uM
# [16] = Library stock concentration: 400 uM
# [17] = Library stock concentration: 2 mM
# [18] = Library stock concentration: 10 mM
# [19] = measured here: p53 positive nuclei at 24 h, Library stock concentration: 80 uM
# [20] = measured here: p53 positive nuclei at 24 h, Library stock concentration: 400 uM
# [21] = measured here: p53 positive nuclei at 24 h, Library stock concentration: 2 mM
# [22] = measured here: p53 positive nuclei at 24 h, Library stock concentration: 10 mM
# [23] = measured here: cell number at 24 h, concentration not given here
# [24] = measured here: cell number at 48 h, concentration not given here
# [25] = measured here: p53 positive nuclei at 24 h, concentration not given here
# Cellular tumor antigen p53 (Homo sapiens), sequence (P04637 whole entry, looked up): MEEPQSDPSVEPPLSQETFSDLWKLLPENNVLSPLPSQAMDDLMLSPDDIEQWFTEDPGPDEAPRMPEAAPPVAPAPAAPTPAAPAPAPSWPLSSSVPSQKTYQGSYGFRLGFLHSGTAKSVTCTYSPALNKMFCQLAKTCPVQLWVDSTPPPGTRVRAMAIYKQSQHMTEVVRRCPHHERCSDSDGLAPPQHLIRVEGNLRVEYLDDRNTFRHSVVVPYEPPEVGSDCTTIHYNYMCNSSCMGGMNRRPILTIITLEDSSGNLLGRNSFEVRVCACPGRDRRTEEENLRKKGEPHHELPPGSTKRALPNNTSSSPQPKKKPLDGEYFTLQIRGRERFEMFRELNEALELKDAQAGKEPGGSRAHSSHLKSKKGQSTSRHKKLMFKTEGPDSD
smiles,measurement,setting,value
O=c1[nH]c2ccc(Cl)cc2c(NC2CN3CCC2CC3)c1-c1nc2ccccc2[nH]1 (stereo not drawn),"nuclei count, normalised",[1]; [3],52.7%
same,"nuclei count, normalised",[1]; [4],33.7%
same,"p53-positive nuclei, normalised",[2]; [5],34% (inactive)
same,"p53-positive nuclei, normalised",[2]; [6],8.33%
C[C@]12C=CC(=O)C=C1CC[C@@H]1[C@@H]2CC[C@]2(C)OC(=O)CC[C@@H]12,"nuclei count, normalised",[1]; [7],87.6%
same,"nuclei count, normalised",[1]; [8],90.3%
same,"nuclei count, normalised",[1]; [9],93%
same,"nuclei count, normalised",[1]; [10],89.5%
same,"nuclei count, normalised",[1]; [11],95.1%
same,"nuclei count, normalised",[1]; [12],95%
same,"nuclei count, normalised",[1]; [13],99.5%
same,"nuclei count, normalised",[1]; [14],97.4%
same,"p53-positive nuclei, normalised",[2]; [15],-0.0445% (inactive)
same,"p53-positive nuclei, normalised",[2]; [16],0.096% (inactive)
same,"p53-positive nuclei, normalised",[2]; [17],-0.0494% (inactive)
same,"p53-positive nuclei, normalised",[2]; [18],-0.00393% (inactive)
same,"p53-positive nuclei, normalised",[2]; [19],-0.0455%
same,"p53-positive nuclei, normalised",[2]; [20],0.101%
same,"p53-positive nuclei, normalised",[2]; [21],0.166%
same,"p53-positive nuclei, normalised",[2]; [22],-0.0487%
O=C1c2ccccc2C(=O)c2ccccc21,"nuclei count, normalised",[1]; [23],102%
same,"nuclei count, normalised",[1]; [24],96.8%
same,"p53-positive nuclei, normalised",[2]; concentration not given here,-0.00139% (inactive)
same,"p53-positive nuclei, normalised",[2]; [25],-0.102%
O=C1C(=O)c2cccc3cccc1c23,"nuclei count, normalised",[1]; [7],115%
same,"nuclei count, normalised",[1]; [8],118%
same,"nuclei count, normalised",[1]; [9],118%
same,"nuclei count, normalised",[1]; [10],109%
same,"nuclei count, normalised",[1]; [11],119%
same,"nuclei count, normalised",[1]; [12],112%
same,"nuclei count, normalised",[1]; [13],115%
same,"nuclei count, normalised",[1]; [14],115%
same,"p53-positive nuclei, normalised",[2]; [15],0.0597% (inactive)
same,"p53-positive nuclei, normalised",[2]; [16],0.0621% (inactive)
same,"p53-positive nuclei, normalised",[2]; [17],0.165% (inactive)
same,"p53-positive nuclei, normalised",[2]; [18],0.252% (inactive)
same,"p53-positive nuclei, normalised",[2]; [19],-0.0696%
same,"p53-positive nuclei, normalised",[2]; [20],-0.0154%
same,"p53-positive nuclei, normalised",[2]; [21],0.208%
same,"p53-positive nuclei, normalised",[2]; [22],0.327%
CC1=CC(=O)c2c(O)cccc2C1=O,"nuclei count, normalised","[1]; measured here: cell number at 24 h, Library stock concentration: 500 nM",119%
same,"nuclei count, normalised","[1]; measured here: cell number at 24 h, Library stock concentration: 1.5 uM",116%
same,"nuclei count, normalised","[1]; measured here: cell number at 24 h, Library stock concentration: 4.6 uM",126%
same,"nuclei count, normalised","[1]; measured here: cell number at 24 h, Library stock concentration: 13.7 uM",115%
same,"nuclei count, normalised","[1]; measured here: cell number at 24 h, Library stock concentration: 41 uM",118%
same,"nuclei count, normalised","[1]; measured here: cell number at 24 h, Library stock concentration: 123 uM",108%
same,"nuclei count, normalised","[1]; measured here: cell number at 24 h, Library stock concentration: 370 uM",94.6%
same,"nuclei count, normalised","[1]; measured here: cell number at 24 h, Library stock concentration: 1.111 mM",55.5%
same,"nuclei count, normalised","[1]; measured here: cell number at 24 h, Library stock concentration: 3.333 mM",48.6%
same,"nuclei count, normalised",[1]; [10],49%
same,"nuclei count, normalised","[1]; measured here: cell number at 48 h, Library stock concentration: 500 nM",113%
same,"nuclei count, normalised","[1]; measured here: cell number at 48 h, Library stock concentration: 1.5 uM",115%
same,"nuclei count, normalised","[1]; measured here: cell number at 48 h, Library stock concentration: 4.6 uM",120%
same,"nuclei count, normalised","[1]; measured here: cell number at 48 h, Library stock concentration: 13.7 uM",115%
same,"nuclei count, normalised","[1]; measured here: cell number at 48 h, Library stock concentration: 41 uM",118%
same,"nuclei count, normalised","[1]; measured here: cell number at 48 h, Library stock concentration: 123 uM",111%
same,"nuclei count, normalised","[1]; measured here: cell number at 48 h, Library stock concentration: 370 uM",102%
same,"nuclei count, normalised","[1]; measured here: cell number at 48 h, Library stock concentration: 1.111 mM",32.4%
same,"nuclei count, normalised","[1]; measured here: cell number at 48 h, Library stock concentration: 3.333 mM",31.9%
same,"nuclei count, normalised",[1]; [14],32.5%
same,"p53-positive nuclei, normalised",[2]; Library stock concentration: 500 nM,-0.129% (inactive)
same,"p53-positive nuclei, normalised",[2]; Library stock concentration: 1.5 uM,-0.0912% (inactive)
same,"p53-positive nuclei, normalised",[2]; Library stock concentration: 4.6 uM,0.131% (inactive)
same,"p53-positive nuclei, normalised",[2]; Library stock concentration: 13.7 uM,-0.0585% (inactive)
same,"p53-positive nuclei, normalised",[2]; Library stock concentration: 41 uM,-0.0569% (inactive)
same,"p53-positive nuclei, normalised",[2]; Library stock concentration: 123 uM,0.196% (inactive)
same,"p53-positive nuclei, normalised",[2]; Library stock concentration: 370 uM,-0.0821% (inactive)
same,"p53-positive nuclei, normalised",[2]; Library stock concentration: 1.111 mM,48.3% (active)
same,"p53-positive nuclei, normalised",[2]; Library stock concentration: 3.333 mM,2.14% (inactive)
same,"p53-positive nuclei, normalised",[2]; [18],-0.248% (inactive)
same,"p53-positive nuclei, normalised","[2]; measured here: p53 positive nuclei at 24 h, Library stock concentration: 500 nM",0.0252%
same,"p53-positive nuclei, normalised","[2]; measured here: p53 positive nuclei at 24 h, Library stock concentration: 1.5 uM",0.031%
same,"p53-positive nuclei, normalised","[2]; measured here: p53 positive nuclei at 24 h, Library stock concentration: 4.6 uM",-0.0368%
same,"p53-positive nuclei, normalised","[2]; measured here: p53 positive nuclei at 24 h, Library stock concentration: 13.7 uM",0.0863%
same,"p53-positive nuclei, normalised","[2]; measured here: p53 positive nuclei at 24 h, Library stock concentration: 41 uM",-0.027%
same,"p53-positive nuclei, normalised","[2]; measured here: p53 positive nuclei at 24 h, Library stock concentration: 123 uM",0.171%
same,"p53-positive nuclei, normalised","[2]; measured here: p53 positive nuclei at 24 h, Library stock concentration: 370 uM",0.0792%
same,"p53-positive nuclei, normalised","[2]; measured here: p53 positive nuclei at 24 h, Library stock concentration: 1.111 mM",61.6%
same,"p53-positive nuclei, normalised","[2]; measured here: p53 positive nuclei at 24 h, Library stock concentration: 3.333 mM",3.81%
same,"p53-positive nuclei, normalised",[2]; [22],-0.148%
C[C@]12NC(Cc3ccccc31)c1ccccc12,"nuclei count, normalised",[1]; [3],121%
same,"nuclei count, normalised",[1]; [4],112%
same,"p53-positive nuclei, normalised",[2]; [5],-0.107% (inactive)
same,"p53-positive nuclei, normalised",[2]; [6],-0.588%
CCCCC/C=C\C/C=C\C/C=C\C/C=C\CCCC(=O)NCCF,"nuclei count, normalised",[1]; [23],90.3%
same,"nuclei count, normalised",[1]; [24],90.8%
same,"p53-positive nuclei, normalised",[2]; concentration not given here,0.105% (inactive)
same,"p53-positive nuclei, normalised",[2]; [25],-0.0127%
